Compounds with a hit are over-represented: about 10% of the library has one in this group of screens.
Luc counter = counter-screen: inhibitors of Kinase-Glo firefly luciferase. Q27757. Kinase-Glo luciferase, ATP luminescence, 8 min. Potency, µM (doses to about 38.3 µM), inactives show at the highest dose activity change, negative = inhibition, hits mostly inhibitors. hit rate 0.28% among 200,000. AID 1379; active means well fitted inhibition curve with a large enough effect; inconclusive means small, poorly fitted or top-dose-only effect; further: potency means the concentration at half of the fitted maximal effect; nearly all actives have a fitted effect of over 60% in size
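Substrate mix (final 50 mM imidazole pH 7.2, 50 mM KCl, 7 mM MgCl2, 10 uM ATP, 0.01% Tween 20, 0.05% BSA) plus pin-tool compound, then Kinase-Glo detection mix; 8 min ambient, luminescence read.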
IMPase cell inh = cell-permeable inhibitors of inositol monophosphatase (IMPase); CHO-M1 cells, IP1 accumulation, HTRF TR-FRET ratio; inhibition (IP1 accumulation), % at 46.1 µM; 120,000 tested, under 10 active; P97697; active means well fitted curve in the direction sought with a large enough effect in the signal ratio, not every such curve was filed as active; inconclusive means small, poorly fitted or top-dose-only effect, or a change in a side signal; inactive means no such curve, though single readings can be large or run the other way; the % refers to the signal ratio;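 further: cells stimulated with carbachol in lithium chloride buffer; plate controls were DMSO basal wells for no effect and reference inhibitor wells for full effect; higher means more IMPase inhibition seen as more IP1 and lower FRET ratio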
Target sequence (P97697 whole entry, looked up): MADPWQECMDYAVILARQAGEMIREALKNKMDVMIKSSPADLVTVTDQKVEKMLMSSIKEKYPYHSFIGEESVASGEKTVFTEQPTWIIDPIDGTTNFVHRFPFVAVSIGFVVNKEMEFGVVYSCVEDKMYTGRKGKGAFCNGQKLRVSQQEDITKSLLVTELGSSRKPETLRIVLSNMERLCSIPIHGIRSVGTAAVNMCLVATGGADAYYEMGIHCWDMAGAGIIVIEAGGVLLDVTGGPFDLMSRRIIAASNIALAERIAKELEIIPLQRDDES
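Cellular IMPase inhibition is scored as a rise in cytosolic IP1, detected by competitive TR-FRET between d2-labelled IP1 and a europium anti-IP1 antibody. M1-expressing CHO cells were stimulated with carbachol for 30 min at 37C, with lithium (50 mM LiCl) present in the buffer.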
LMNA splice mod = LMNA splicing modulation; hit rate 0.01% among 200,000; HeLa LMNA splicing GFP/RFP minigene ratio, 48 h; Potency, µM (titrated, usually from 46.1 µM), for the others: at the highest dose ratio change, negative = inhibition, most hits filed as inhibitors; AID 1487; active means well fitted inhibition curve with a large enough effect in the signal ratio, with a control signal flat, not every such curve was filed as active; inconclusive means small, poorly fitted or top-dose-only effect, or effect the other way, or a change in a side signal; the % refers to the signal ratio; further: potency means the concentration at half of the fitted maximal effect
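Read-out is the ratio of GFP to DsRed2 object intensity, acquired by 488 nm laser-scanning cytometry on HeLa lamin A-EGFP minigene reporter cells. Compound incubation 48 hrs at 37 °C in Opti-MEM with 2% FBS; DMSO 0.5% final.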
ALDH1A1 inh = blocks purified human ALDH1A1 activity; P00352; Purified ALDH1A1, NADH fluorescence, propionaldehyde substrate; Potency, µM (series often up to 75.3 µM), without a hit: at the highest dose activity, negative = inhibition, most hits filed as inhibitors; hit rate 7.3% among 220,000; AID 1030;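 further: potency means the concentration at half of the fitted maximal effect; plate controls were no enzyme wells and a reference inhibitor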
Target sequence (P00352 whole entry, looked up): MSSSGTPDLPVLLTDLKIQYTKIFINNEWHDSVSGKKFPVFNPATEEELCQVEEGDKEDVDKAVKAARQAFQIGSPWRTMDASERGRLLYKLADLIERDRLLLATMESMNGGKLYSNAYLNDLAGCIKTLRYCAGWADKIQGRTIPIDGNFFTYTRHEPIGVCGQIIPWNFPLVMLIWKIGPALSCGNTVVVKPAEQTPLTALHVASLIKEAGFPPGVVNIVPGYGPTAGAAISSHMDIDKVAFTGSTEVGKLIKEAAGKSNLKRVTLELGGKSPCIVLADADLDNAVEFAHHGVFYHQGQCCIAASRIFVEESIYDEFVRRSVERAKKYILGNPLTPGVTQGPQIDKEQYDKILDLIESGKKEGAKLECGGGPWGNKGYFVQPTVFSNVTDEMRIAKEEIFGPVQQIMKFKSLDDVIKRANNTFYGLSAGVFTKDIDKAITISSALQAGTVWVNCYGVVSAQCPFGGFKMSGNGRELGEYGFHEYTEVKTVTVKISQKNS
PNC inhibitor = blocks assembly of the perinucleolar compartment | AID 2417 | activity change (PNC), negative = inhibition, % at 10 µM | hit rate 3.1% among 140,000 | PC3M PTB-GFP, PNC prevalence imaging, 16 h; stronger effect = lower value;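 active means readout at or below -70, meaning at least 70% loss of cells showing the perinucleolar compartment, a nuclear body marking cancer cells; inconclusive means readout between -30 and a set limit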;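 further: plate controls were DMSO wells for no effect and camptothecin positive control wells for full effect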
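Compounds are pinned in duplicate onto adhered PC3M cells stably expressing GFP-tagged PTB and incubated 16 h at 37 C. Cells are then fixed, nuclei stained with Hoechst, and PNC-positive cells counted.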
HPGD inh = HPGD (human) dehydrogenase inhibition; hit rate 4.3% among 150,000; purified HPGD, NADH fluorescence kinetic, PGE2 substrate; Potency, µM, inactives show at the highest dose activity change, negative = inhibition, hits mostly inhibitors; P15428; further: potency means the concentration at half of the fitted maximal effect
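NADH formation kinetics: reaction with 30 uM PGE2 and 1 mM NAD+ (final), 20 nM enzyme, Tris-HCl pH 8 with Tween 20, after 15 min compound preincubation at room temperature. Fluorescence change, last versus first of five reads.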
An asterisk follows results filed as active; ? = inconclusive; · = no result given; [ ] = dose if it differs, or a comment. Unless noted, the call rests on the fitted dose curve; in most records, active means well fitted inhibition curve with a large enough effect (not every such curve was filed as active); inconclusive means small, poorly fitted or top-dose-only effect, or another doubt; inactive means no such curve, though single readings can be large or run the other way. Unless noted, on the % scale 0 is the no-effect control and ±100 the full control effect.

SMILES	Luc counter	IMPase cell inh	LMNA splice mod	ALDH1A1 inh	PNC inhibitor	HPGD inh
Cc1cc(C)n(CC(O)Cn2ccc3ccccc32)n1 (centres undefined)	18%	4	-2%	-16%	11	?
CCOC(=O)CSC1=NC(=O)/C(=C/c2ccc(OC)cc2)S1	-1%	·	-26%	?	-91*	13µM*
Cn1c(=O)[nH]c(=O)c2c1nc(N1CCCC1)n2CCCSc1nnnn1-c1ccccc1	2%	·	?	11µM*	10	-12%
Cc1noc(C)c1C(=O)N1CCC2(CCN(Cc3ccc(C#N)cc3)CC2)CC1	-2%	·	·	-4%	·	-1%
Cc1ccc(NC(=O)CSc2ncnc3c2sc2ccccc23)cc1C	·	·	-6%[46 µM]	·	·	·
CNc1ccccc1C(=O)N1CCc2c([nH]c3ccccc23)C1=O	-4%	·	?	?	·	?
CCOC(=O)c1ccc(NC(=O)Cn2nnc(-c3ccccc3)n2)cc1	·	-3	?	25µM*	?	·
Cc1cccc(N2CCC(N3CCN(C4CCCCC4)C(CCO)C3)CC2)c1C (centres undefined)	-3%	·	10%[46 µM]	3.5µM*	·	·
CC(C)(C)NC(=O)C(c1ccsc1)N(CCc1ccccc1)C(=O)Cn1nnc2ccccc21 (centres undefined)	2%	-1	-9%[0.0737 µM]	?	-89*	-4%
C=CCN1/C(=C(\C#N)C2=NS(=O)(=O)c3ccccc32)N(C)c2ccccc21	-2%	0	-2%	-4%	-4	14µM*
CCCCOc1cccc(C(=O)Nc2sc3c(c2C(=O)OCC)CCCC3)c1	·	-11	·	·	·	·
CSc1nnc(-c2ccccc2Cl)o1	0%	6	12%	6%	55	32µM*
Fc1ccc(F)c(C2=NNC(=Nc3ccccc3F)SC2)c1	-17%	·	?	16µM*	?	16µM*
c1ccc(N2CCN(c3cnc4ccccc4n3)CC2)cc1	-7%	-2	0%	?	-2	22µM*
CC(C)(C)Nc1oc(-c2ccccc2)nc1-c1ccc(C(F)(F)F)cc1	-2%	·	·	15%	·	-9%
CCNc1ccc(S(=O)(=O)N(C)C)cc1NCC(=O)Nc1ccccc1F	1%	·	-9%	20µM*	17	0%
OC(CNc1ccccc1)COc1ccc(OCC(O)CNc2ccccc2)cc1 (centres undefined)	-5%	?	?	4%	?	-16%
O=C1C2C3C=CC(CO)(O3)C2C(=O)N1c1ccccc1-c1ccccc1 (centres undefined)	0%	15	8%	1.1µM*	17	7.9µM*
O=[N+]([O-])c1c(NCCO)cc(N2CCCCC2)c2nonc12	-3%	·	-8%[46 µM]	?	·	·
O=C1CN(S(=O)(=O)c2ccc(F)cc2)CC(=O)N1CCc1ccccc1	7%	10	1%	?	-100*	?
O=C(Nc1cccc(C(=O)OCc2cc(=O)n3nc(C4CC4)sc3n2)c1)c1cccc(F)c1	·	·	3%[46 µM]	·	·	·
COc1c(S(=O)(=O)n2nc(C)cc2C)ccc(Cl)c1Cl	-1%	4	?	28µM*	8	22µM*
Cc1ccc(OCC(=O)c2cc(C)n(-c3ccccc3)c2C)c([N+](=O)[O-])n1	-3%	20	?	?	?	-10%
CCOc1ccc(CNC(=O)C(CC)n2nc(C)n3c(cc4occc43)c2=O)cc1OC (centres undefined)	4%	-12	?	-2%	-89*	-6%
Cc1cc(C)c2c(CN3CCN(Cc4ccc5c(c4)OCO5)CC3)cc(=O)oc2c1	-6%	12	?	13µM*	4	-28%
SMILES	Luc counter	IMPase cell inh	LMNA splice mod	ALDH1A1 inh	PNC inhibitor	HPGD inh
CC(C)C(NC=C1C(=O)OC(C)(C)OC1=O)C(=O)O (centres undefined)	-1%	-7	12%	8.9µM*	-20	-7%
Nc1nc(=S)c2[nH]cnc2[nH]1	1%	·	·	?	·	35µM*
O=c1c2c([N+](=O)[O-])cc([N+](=O)[O-])cc2sn1-c1ccc(Br)cc1	5%	-1	-15%	1.4µM*	-7	2.2µM*
COc1ccc(-c2nc3cncnc3n(-c3ccccc3)c2=O)cc1	·	·	-4%	3%	·	·
C=C1C2(C(=O)NCc3ccco3)CCC(C2)C1(C)C (centres undefined)	-6%	5	-7%	-6%	?	25µM*
CCN(C(=O)CSc1nnc(-c2ccccc2)n1C)C1CCS(=O)(=O)C1 (centres undefined)	0%	·	·	-3%	·	·
COC(=O)NC(/C=C/c1ccco1)[C@@]1(C(=O)OC)CCCC1=O (some centres undefined)	·	·	·	-9%[13.5 µM]	·	·
COc1ccccc1CNC(=O)c1nnn(CC(=O)Nc2c(C)cccc2C)c1N	·	·	9%[46 µM]	·	·	·
N#Cc1cccc(NC(=O)N2CC[C@@]3(CCCN(C(=O)c4cccc(F)c4)C3)C2)c1	-1%	·	·	-4%	·	-8%
CC(CSc1nnnn1-c1ccccc1)Cn1c(N2CCN(C)CC2)nc2c1c(=O)[nH]c(=O)n2C (centres undefined)	2%	·	?	20µM*	·	·
COc1ccc(-n2ccnc2SCC(=O)Nc2cccc(OC)c2)cc1	·	·	1%[46 µM]	·	·	·
CCCc1nnc(NC(=O)Cn2c(=O)oc3cc(Br)ccc32)s1	13%	3	6%	?	-10	?
COC(=O)c1ccc(CSc2nc3ccc(S(=O)(=O)N4CCOCC4)cc3[nH]2)cc1	2%	11	2%	-4%	?	28µM*
Cc1c(Cl)cccc1NC(=O)Cn1nc(C(F)(F)F)c2c1CCC2	·	4	·	·	·	·
COc1ccc(CNC(=O)c2ccc3nc(C(C)C)oc3c2)cc1OC	·	·	0%[46 µM]	·	·	·
N#CN(Cc1ccccc1)Cc1ccccc1	·	·	·	40µM*	·	·
Cc1ccc(-c2ccccc2)n1-c1ccc(C(=O)O)cc1	0%	·	-2%	25µM*	-11	-5%
COCCNc1nnc(SCC(=O)Nc2sc3c(c2C(=O)c2ccccc2)CCCC3)s1	-1%	20	?	28µM*	7	-26%
Cc1nnc(NC(=O)c2sc3ccccc3c2Cl)s1	-11%	-7	-8%	-6%	-13	-16%
Cc1nn2c(C)c(C(=O)N3CCN(c4ccccc4)CC3)cnc2c1-c1ccccc1	·	·	-15%[46 µM]	·	·	·
COC(=O)c1cccc(C#CC(NP(=O)(c2ccccc2)c2ccccc2)c2ccccc2)c1 (centres undefined)	-3%	·	·	13µM*	·	-12%
Cc1cc2n(n1)CCCN2C(=O)Nc1ccc(Cl)cc1	·	·	17%[46 µM]	·	·	·
CCOC(=O)c1cc(C#N)c(=S)[nH]c1C	3%	·	·	3.5µM*	·	·
CS(=O)(=O)N1CC(C(=O)NC2CCCC2)Oc2ccc(Cl)cc21 (centres undefined)	0%	3	-8%	10µM*	14	-8%
Cc1ccccc1Oc1ccc(-c2nc(N)nc(N)n2)cc1	-6%	-6	?	?	?	25µM*

Assay outcomes as filed in PubChem.
